High-throughput results (PubChem BioAssay)
A selection: hits, their analogues and other compounds. The true share with any hit is near 1.4%.
Her2 expr inh: lowers expression of human Her2 kinase. P04626. SKBR-3 HER2 protein level, AlphaScreen, 18-24 h; active compounds read low. HER2 level % of control, % at 10 µM. actives 0.69% (n = 65,000). AID 645;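 active = HER2 level under 5% of the carrier-only control; inconclusive = no clear call, values can overlap the other calls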;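 note: lower value means stronger loss of Her2 protein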
SKBR3 24h inh: SK-BR-3 proliferation inhibitors. actives 0.47% (n = 41,000). viability, % at 10 µM. SK-BR-3 viability, CellTiter-Glo ATP luminescence, 24 h; active compounds read low;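 active = viability at or below the median of all test compounds minus 3 SD, in both replicates if run twice, cut at about 45% in these data; inconclusive = duplicate replicates that disagree with each other; inactive = viability above that cutoff in every replicate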
Htt clearance: mutant huntingtin protein clearance; actives 0.42% (n = 47,000); inhibition, % at 1.5 µM; HeLa Exon1htt(103Q)mCFP, aggregate imaging; zero = plate's median compound well;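 active = inhibition of aggregate fluorescence above about 70%, also judged a hit by eye on the cell image, limit read from the data, passing the limit was not always enough; inconclusive = no rule stated for this call; inactive = not judged a hit on image review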;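 note: cells exposed to compound for three days before fixation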
ROCK2 inh: ROCK2 (human) kinase inhibition; purified ROCK2, Kinase-Glo ATP depletion luminescence; inhibition, % at 6 µM; O75116; actives 0.35% (n = 60,000); AID 604;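 active = inhibition above the screen-wide mean inhibition plus 3 SD, cut at about 18% in these data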
Target sequence (O75116 whole entry, looked up): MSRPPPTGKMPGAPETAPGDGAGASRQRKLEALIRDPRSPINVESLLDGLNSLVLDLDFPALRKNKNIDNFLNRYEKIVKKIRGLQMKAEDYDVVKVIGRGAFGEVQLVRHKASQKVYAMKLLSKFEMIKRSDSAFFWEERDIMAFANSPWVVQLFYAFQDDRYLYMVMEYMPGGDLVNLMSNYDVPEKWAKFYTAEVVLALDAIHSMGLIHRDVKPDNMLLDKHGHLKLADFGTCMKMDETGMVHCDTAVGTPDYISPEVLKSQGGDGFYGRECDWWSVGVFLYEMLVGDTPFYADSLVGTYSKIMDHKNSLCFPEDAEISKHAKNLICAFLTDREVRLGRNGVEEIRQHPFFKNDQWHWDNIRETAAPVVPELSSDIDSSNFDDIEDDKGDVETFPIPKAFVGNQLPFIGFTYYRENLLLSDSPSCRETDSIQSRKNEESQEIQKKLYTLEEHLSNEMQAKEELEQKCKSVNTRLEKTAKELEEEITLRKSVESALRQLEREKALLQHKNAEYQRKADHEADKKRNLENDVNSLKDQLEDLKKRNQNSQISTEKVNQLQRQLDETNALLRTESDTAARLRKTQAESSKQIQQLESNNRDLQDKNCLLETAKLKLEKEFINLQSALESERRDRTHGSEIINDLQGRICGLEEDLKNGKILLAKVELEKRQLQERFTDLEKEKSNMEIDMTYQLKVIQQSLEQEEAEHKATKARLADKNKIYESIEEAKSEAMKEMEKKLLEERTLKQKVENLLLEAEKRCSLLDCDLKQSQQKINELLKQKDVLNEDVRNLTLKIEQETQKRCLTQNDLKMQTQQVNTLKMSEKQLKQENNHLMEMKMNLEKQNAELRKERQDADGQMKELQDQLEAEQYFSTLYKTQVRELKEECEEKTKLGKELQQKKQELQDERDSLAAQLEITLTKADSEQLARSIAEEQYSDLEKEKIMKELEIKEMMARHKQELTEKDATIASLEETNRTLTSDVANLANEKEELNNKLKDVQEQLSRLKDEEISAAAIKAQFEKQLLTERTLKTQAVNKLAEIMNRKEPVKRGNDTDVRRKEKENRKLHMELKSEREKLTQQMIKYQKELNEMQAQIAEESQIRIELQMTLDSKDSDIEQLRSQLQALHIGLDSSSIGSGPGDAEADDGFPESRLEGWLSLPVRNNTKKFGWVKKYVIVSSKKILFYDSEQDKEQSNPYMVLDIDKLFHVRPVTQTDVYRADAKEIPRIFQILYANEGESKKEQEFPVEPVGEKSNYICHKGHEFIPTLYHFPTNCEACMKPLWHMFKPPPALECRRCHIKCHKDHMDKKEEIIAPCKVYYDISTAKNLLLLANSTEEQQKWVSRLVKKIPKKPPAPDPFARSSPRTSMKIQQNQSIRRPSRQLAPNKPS
PKA inh: PKA (human) kinase inhibition; inhibition, % at 6 µM; actives 0.1% (n = 65,000); PKA Kemptide phosphorylation, Kinase-Glo ATP luminescence;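 active = inhibition above the screen-wide mean inhibition plus 3 SD, cut at about 21% in these data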
JNK3 inh: JNK3 (human) kinase inhibition | P53779 | purified JNK3 kinase activity, HTS | inhibition, % at 8 µM | actives 0.61% (n = 60,000); in the data active = inhibition above about 17%
Large screens that a line does not name were inactive.

CCOC(=O)CNC(=O)c1ccc(C)cc1	none (no result: Her2 expr inh, SKBR3 24h inh, ROCK2 inh, PKA inh, JNK3 inh)
CC1=C(C)C(=O)NC(Nc2nc(C)c3cc(C)cc(C)c3n2)N1 (configuration not stated)	Her2 expr inh -14 (no result: SKBR3 24h inh)
COC(=O)c1[nH]c2ccc(C)cc2c1NC(=O)CCN1CCN(C2CCCCC2)CC1	none (no result: Htt clearance)
COCCN(CCOC)S(=O)(=O)c1ccc(C(=O)Nc2nc(-c3ccncc3)cs2)cc1	ROCK2 inh 19.3
COCCn1c(SCC(=O)c2[nH]c(C)c(C(C)=O)c2C)nc2ccccc21	none (no result: SKBR3 24h inh)
COc1ccc(S(=O)(=O)N(CCc2ccccc2)CC(=O)NC(C)C)cc1	none (no result: Her2 expr inh, SKBR3 24h inh, ROCK2 inh, PKA inh, JNK3 inh)
COC(=O)c1ccc2c(c1)S(=O)(=O)NC(=NCc1ccco1)S2	none (no result: SKBR3 24h inh, Htt clearance)
COCCN(CCOC)S(=O)(=O)c1ccc(C(=O)Nc2nnc(C)o2)cc1	SKBR3 24h inh 19.2 (no result: Htt clearance)
COc1ccccc1Cn1c2nc3ccccc3nc2c2c(=O)n(CC(C)C)cnc21	none (no result: Htt clearance)
CN1C(=O)/C(=C/c2cn(CC(=O)N3CCCCC3)c3ccccc23)c2ccccc21	none (no result: Her2 expr inh, SKBR3 24h inh, ROCK2 inh, PKA inh, JNK3 inh)
O=C(Cn1cnc2ccccc2c1=O)Nc1ccc(-c2nnc3n2CCCCC3)cc1	JNK3 inh 29.7 (no result: SKBR3 24h inh)
COc1cccc(-c2nnn(CC(=O)O)n2)c1	Her2 expr inh -22
CC1Cc2cc(/C(O)=C3\C(=O)C(=O)N(CCN(C)C)C3c3ccccc3F)ccc2O1 (configuration not stated)	Htt clearance 80.4
CCn1c(SCC(=O)NCc2ccco2)nc2c1c(=O)n(C)c(=O)n2C	SKBR3 24h inh 42 (no result: Htt clearance)
CCOc1ccc(CN2CCNC(=O)C2CC(=O)OC)cc1 (configuration not stated)	none (no result: SKBR3 24h inh)
O=c1ccc(=O)n2n1CC(O)C2	ROCK2 inh 22 (no result: SKBR3 24h inh, Htt clearance)
O=C(CN1CCN(C(c2ccccc2)c2ccccc2)CC1)N1CCOCC1	none (no result: SKBR3 24h inh)
COC(=O)c1ccccc1NC(=O)NCc1ccccn1	none (no result: Htt clearance)
COc1ccc(OCC(=O)NCc2cccnc2)cc1	Her2 expr inh -14
Cc1c(C#N)c(N)c(C(=O)c2ccccc2)n1Cc1ccccc1	Her2 expr inh -32 (no result: Htt clearance, ROCK2 inh, PKA inh, JNK3 inh)
N#CCCSc1ncnc2c1oc1ccccc12	JNK3 inh 27.8
COc1cccc(CNC(=O)c2ccccc2N)c1	Htt clearance 82
CCOC(=O)CCCCC(=O)c1[nH]c(=O)[nH]c1CSc1nc2ccccc2[nH]1	none
Cc1nn2cc(-c3ccccc3)nc2[nH]c1=O	none (no result: Her2 expr inh, SKBR3 24h inh, ROCK2 inh, PKA inh, JNK3 inh)
Cc1ccccc1NC(=O)Cn1c(C)nc2ccc(NC(=O)C3CC3)cc2c1=O	ROCK2 inh 19 (no result: Htt clearance)
COc1ccc(OC)c(Nc2nc(N)nc(-c3cc4ccccc4o3)n2)c1	JNK3 inh 31.7
Cc1onc(-c2ccccc2)c1C(N)=O	none
Cn1cnnc1SCC(=O)NC(=O)NC1CCCC1	none (no result: SKBR3 24h inh, Htt clearance)
Nc1ccc2cn[nH]c2c1	ROCK2 inh 23.1 (no result: Htt clearance)
Cc1c(NC(=O)c2cccc(F)c2)c(=O)n(-c2ccccc2)n1C	Her2 expr inh -26 (no result: Htt clearance)
Cn1c2ccccc2c2cnn(CC(=O)N3CCN(c4ncccn4)CC3)c(=O)c21	none (no result: SKBR3 24h inh, Htt clearance)
CCCn1c(SCC(=O)NCc2ccco2)nc2c1c(=O)n(C)c(=O)n2C	none (no result: Htt clearance)
Cc1c(C#N)c(N=CN(C)C)c(C(=O)c2ccccc2)n1-c1ccccc1	none (no result: SKBR3 24h inh)
CCCc1cc(C(=O)Nc2sc(C)c(CC)c2C#N)no1	none (no result: SKBR3 24h inh, Htt clearance)
Oc1c(CN2CCCCC2)cc(Br)c2cccnc12	SKBR3 24h inh 39
COC(=O)c1cccc(CSc2nnc(-c3ccco3)n2-c2ccccc2)c1	SKBR3 24h inh 35 (no result: Htt clearance)
COc1ccc(C2CC(c3cccc(OC)c3OC)n3nnnc3N2)cc1 (configuration not stated)	none (no result: Htt clearance)
CC1CCCC(C)N1C(=O)CSc1nnc(CSc2ncccn2)n1C (configuration not stated)	none (no result: Htt clearance)
CCn1c(C)csc1=NC(=O)c1ccccc1O	JNK3 inh 22.7 (no result: Htt clearance)
Oc1[nH]c2ccccc2c1/C=N/c1nccs1	JNK3 inh 27 (no result: Htt clearance)
Cc1ccc(NS(=O)(=O)c2cc(C(=O)O)ccc2Cl)c(C)c1	Htt clearance 72
Cc1cccc(N2CCN(C(=O)c3cc4c(C)nc5ccccc5c4o3)CC2)c1C	none (no result: SKBR3 24h inh, Htt clearance)
O=C(CSc1nc2ccsc2c(=O)n1Cc1ccccc1)NCc1ccco1	none (no result: SKBR3 24h inh, ROCK2 inh, JNK3 inh)
COc1cc(OC)cc(C(=O)NCc2cccnc2)c1	Htt clearance 75 (no result: SKBR3 24h inh)
O=C(CSc1nc2ncc(Br)cc2[nH]1)Nc1ccc2c(c1)OCO2	none (no result: Htt clearance)
O=c1[nH]c(=S)c2c(n1-c1ccccc1)CCC2	JNK3 inh 18
O=C(CCCn1c(=S)[nH]c2ccccc2c1=O)NCc1ccco1	JNK3 inh 19
C=CCn1c(SCC(=O)c2cc(C)n(CCOC)c2C)nc2sc(C)c(C)c2c1=O	none (no result: Her2 expr inh, SKBR3 24h inh, ROCK2 inh, PKA inh, JNK3 inh)
CCCCN(C(=O)c1c(C)[nH]c(C(=O)OCC)c1C)c1ccccc1	none (no result: SKBR3 24h inh)
COc1ccccc1C1CC(c2ccc(C)cc2)Nc2ncnn21 (configuration not stated)	none
CCOc1cc2[nH]c(=S)n(CCCCC(=O)NCc3ccco3)c(=O)c2cc1OCC	none (no result: SKBR3 24h inh, Htt clearance, ROCK2 inh, JNK3 inh)
COc1ccc(CN=CC2=C(O)CNC2=O)cc1OC	none
CCC(C)n1c(C)nc2c(c1=O)c1nc3ccccc3nc1n2CCC1=CCCCC1 (configuration not stated)	none (no result: Her2 expr inh, SKBR3 24h inh, ROCK2 inh, PKA inh, JNK3 inh)
O=C(COC(=O)Cc1ccsc1)NC1CCCCCC1	Htt clearance 74.2
COCc1nnc(NC(=O)c2ccc(S(=O)(=O)N(C)C3CCCCC3)cc2)o1	SKBR3 24h inh 26.6
C1CCN(c2c3c(nc4nnnn24)CCCC3)CC1	none (no result: Her2 expr inh, SKBR3 24h inh, ROCK2 inh, PKA inh, JNK3 inh)
CCCn1c(Nc2nc3ccccc3n2C)nc2ccccc21	Her2 expr inh -22, SKBR3 24h inh 9.8
O=C(CCC1CCCC1)N1CCN(C(=O)c2ccco2)CC1	Htt clearance 71.5
COCCSc1nnc(NC(=O)C(C)(C)C)s1	none (no result: Her2 expr inh, SKBR3 24h inh, ROCK2 inh, PKA inh, JNK3 inh)
CC(C)(C)C(=O)CSc1nc2ncc(Br)cc2[nH]1	none (no result: Htt clearance)
COc1ccc(/C=N/n2c(N)nc3ccccc32)cc1OC	JNK3 inh 47.9
O=C(CCCn1nnc(-c2cccnc2)n1)c1ccc(F)cc1	none (no result: Htt clearance)
Cc1nn2c(-c3ccco3)nnc2c2ccccc12	Her2 expr inh -1.1
Oc1[nH]c2ccccc2c1C=Nc1ccc2c(c1)OCO2	JNK3 inh 36 (no result: Htt clearance)
Nc1cccc(-n2nncc2-c2ccc(Cl)cc2)c1	none (no result: ROCK2 inh, JNK3 inh)
